Screens (PubChem)
Compounds with a hit are over-represented: about 0.64% of the library has one in this group of screens.
WNV NS2B-NS3 inh – inhibitors of West Nile virus NS2B-NS3 protease | z-score (concentration not given with the values) | WNV NS2B-NS3 protease, fluorogenic substrate Ex360/Em465; stronger effect = lower value | P06935 | hit rate 0.18% among 65,000; in the data active = z-score below about -3
Target sequence (P06935 1371-1501 limits assumed): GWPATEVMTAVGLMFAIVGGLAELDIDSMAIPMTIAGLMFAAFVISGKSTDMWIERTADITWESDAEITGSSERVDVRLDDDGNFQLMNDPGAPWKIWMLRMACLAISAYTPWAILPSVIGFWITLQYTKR
Target sequence (P06935 1502-1679 limits assumed): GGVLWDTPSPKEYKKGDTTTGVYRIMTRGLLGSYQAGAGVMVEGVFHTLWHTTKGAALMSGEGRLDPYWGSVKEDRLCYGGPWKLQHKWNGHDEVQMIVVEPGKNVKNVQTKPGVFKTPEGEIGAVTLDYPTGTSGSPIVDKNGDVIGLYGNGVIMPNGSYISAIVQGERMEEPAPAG
SK-BR-3 tox 24h – SK-BR-3 proliferation inhibitors | AID 847 | viability, % at 10 µM | SK-BR-3 viability, CellTiter-Glo ATP luminescence, 24 h; stronger effect = lower value | hit rate 0.47% among 41,000;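 active = viability at or below the median of all test compounds minus 3 SD, in both replicates if run twice, cut at about 45% in these data; inconclusive = duplicate replicates that disagree with each other; inactive = viability above that cutoff in every replicate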;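 note: 100% = median untreated cell wells and 0% = median positive control drug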
Htt clearance – compounds clearing mutant huntingtin protein | hit rate 0.42% among 47,000 | inhibition, % at 1.5 µM | AID 853 | HeLa Exon1htt(103Q)mCFP, aggregate imaging; zero = plate's median compound well;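 active = inhibition of aggregate fluorescence above about 70%, also judged a hit by eye on the cell image, limit read from the data, passing the limit was not always enough; inconclusive = no rule stated for this call; inactive = not judged a hit on image review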;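 note: cells exposed to compound for three days before fixation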
Active calls of the source: *; ? = inconclusive; / = no result shown.

SMILES | WNV NS2B-NS3 inh | SK-BR-3 tox 24h | Htt clearance
CCN1C(=O)c2cccc3c(S(=O)(=O)Nc4ccc(OC)cc4OC)ccc1c23 | -0.9 | 85 | -37
Cc1ccc(S(=O)(=O)N(C)CC(O)Cn2c3ccccc3c3ccccc32)cc1 (centres undefined) | / | / | 27
O=C(NCc1ccco1)C1(S(=O)(=O)c2ccc(Cl)cc2)CC1 | 0.79 | / | 48
COc1ccc(Nc2ccc3c(c2)=NC2(CCCCC2)[N+]=3[O-])cc1 | 1.3 | 3.2* | /
CCc1c(C)nc2ncnn2c1N1CCC(C(=O)Nc2cccc(C(C)=O)c2)CC1 | 0.74 | / | 7
CC(C)NC(=O)c1cccc(Cn2cc(Cl)cn2)c1 | -3.6* | 96 | /
CCN(CC)c1ccc2cc(NC(=O)CCC(=O)O)c(=O)oc2c1 | 0.73 | 43* | /
Cc1nnc(SCC(=O)NCCN2C(=O)CSC2=O)s1 | -0.22 | / | 2
Cc1ccc(NC(=O)Cn2nnc(C(=O)NCc3ccco3)c2N)cc1 | / | / | 71*
Cc1cc2ccccc2c(=O)n1CC(=O)N1CCN(c2cccc(Cl)c2)CC1 | 2.6 | 29* | -56
O=c1nc2n(c3sc4c(c13)CCC4)Cc1ccccc1-2 | -0.24 | 86 | /
CCOC(=O)Cn1c(=O)oc2cc(S(=O)(=O)N3CCc4ccccc43)ccc21 | 2.2 | / | ?
CCCn1c(-c2ccccc2)nc2c(=O)n(C)c(=O)[nH]c21 | -0.59 | / | /
COCCN(C(=O)C(C)C)c1nnc(-c2ccc(C)cc2)s1 | / | / | 42
COc1ccc(-c2c(=O)n(OCc3ccccn3)c3ccccc3[n+]2[O-])cc1OC | 1.1 | 84 | /
CN1CCN(c2ncnc3c2sc2nc(N4CCCC4)c4c(c23)CC(C)(C)OC4)CC1 | 1.6 | 78 | /
CCOC(=O)N=S(=O)(Oc1ccc([N+](=O)[O-])cc1)c1ccc(Cl)cc1 (centres undefined) | / | / | 10
Cc1nnc2n(-c3ccccc3)c(=O)c3c4c(sc3n12)CCCC4 | 0.95 | 83 | /
COc1ccccc1N(CC(=O)NC1CCCC1)C(=O)CCC(=O)Nc1cc(C)on1 | -0.47 | 96 | /
O=C(OCCN1C(=O)c2ccccc2C1=O)c1cc(S(=O)(=O)N2CCOCC2)ccc1F | -3.1* | / | /
Cn1c(=O)cc(-c2ccccc2)c2ccccc21 | -0.4 | 92 | 26
CCCn1c2c(c(O)c(C(=O)Nc3ccccc3)c1=O)CCCC2 | -2.3 | 91 | /
CCC(CC)C(=O)Nc1ccc(Cl)c(Cl)c1 | / | / | -13
CN1CCc2c(n(CC(O)CN3C(=O)c4ccccc4S3(=O)=O)c3ccccc23)C1=O (centres undefined) | -0.7 | 112 | /
C1=Nc2c(Nc3ccccc3)ncnc2Oc2ccccc21 | 1.3 | 72 | 3
SMILES | WNV NS2B-NS3 inh | SK-BR-3 tox 24h | Htt clearance
NC(=O)CSc1nnc2n(-c3ccccc3)c(=O)c3c4c(sc3n12)CCCCC4 | -0.85 | 32* | /
COc1cc(OC)cc(-c2nnc(SCC(=O)N(C(C)C)C(C)C)o2)c1 | 0.22 | 39* | /
Cn1c(NC(=O)c2cc(Br)ccc2Cl)cc(=O)n(C)c1=O | -0.64 | / | /
Cc1cc(Cl)ccc1NC(=O)CSc1nnc(-c2ccncc2)n1Cc1ccco1 | -0.37 | 39* | 65
CC1=CCC(C(=O)O)(C(=O)N/N=C/c2cccs2)C(c2ccc([N+](=O)[O-])cc2)C1 (centres undefined) | / | / | 23
CNC(=O)c1ccccc1NC(=O)c1cccc(S(=O)(=O)N2CCC(C)CC2)c1 | 1.3 | 43* | /
O=C(CN1C2CCCC1CC(NC(=O)c1ccccc1)C2)Nc1nccs1 (centres undefined) | / | / | -62
COc1ccccc1C(=O)Oc1cc(N)n(S(=O)(=O)c2ccc(C)cc2)n1 | -2.1 | 96 | /
COc1ccc(C(=O)c2ccc(OC)c3cccc(O)c23)cc1OC | / | / | 22
C=CCn1c(SCC(=O)Nc2c(C)n(C)n(-c3ccccc3)c2=O)nc2sc(C)c(-c3ccccc3)c2c1=O | / | / | 13
Cc1ccc(S(=O)(=O)n2nc(OC(=O)c3ccco3)cc2N)cc1 | -5.3* | / | /
O=C(CSc1nc2ccsc2c(=O)n1NC(=O)c1ccccc1)NCc1ccco1 | -1.5 | / | 70*
COc1ccc(N2CCN(C(=O)c3cn(C4CCCC4)c(=O)c4c3c3ccccc3n4C)CC2)cc1 | 0.13 | / | -1
CCCc1cc(C(=O)Nc2sc3c(c2C#N)CCC3)no1 | -0.6 | / | 82*
CC(NC(=O)CSc1nc2sc3c(c2c(=O)n1-c1ccccc1)CCCC3)c1ccccc1 (centres undefined) | / | / | 91*
COc1cc(C2CC(C(F)(F)F)n3ncc(C(=O)O)c3N2)cc(OC)c1OC (centres undefined) | -5.8* | 104 | -40
CCNC(=O)c1ccccc1NC(=O)c1cccc(S(=O)(=O)N2CCC(C)CC2)c1 | 0.44 | 57 | 40
CC(=O)c1ccc(N2CCC(c3cc(-c4ccc(Cl)cc4Cl)n[nH]3)CC2)c([N+](=O)[O-])c1 | / | / | -6
CC1CCCCC1NC(=O)c1cn(C)c2ccc(S(=O)(=O)N3CCCC3)cc2c1=O (centres undefined) | -0.26 | 43* | /
O=C(CSc1nncs1)NC(=O)NCc1ccccc1 | -0.51 | / | /
CCOc1cc(CO)c(Br)cc1OCC(=O)O | / | / | 8
CC(C(=O)OCC(=O)Nc1ccc2c(c1)OCO2)N1C(=O)c2ccccc2C1=O (centres undefined) | 0.18 | / | /
Cc1ccc2c(c1)c1c(n2CC(O)Cn2c(C)nc3ccccc32)C(=O)CCC1 (centres undefined) | -1.5 | / | /
Cc1ccc2c(c1)c1c(n2CC(O)Cn2c(C)nc3ccccc32)/C(=N\O)CCC1 (centres undefined) | 0.05 | 104 | 100*
O=C(c1ccccc1)c1nc2ccccc2[nH]c1=O | -0.67 | 97 | /
SMILES | WNV NS2B-NS3 inh | SK-BR-3 tox 24h | Htt clearance
CC1CCC2(CC1)NC(=O)c1ccccc1O2 (centres undefined) | -2.1 | 101 | -9
CCOc1ccc(CN2CCNC(=O)C2CC(=O)OC)cc1 (centres undefined) | -0.94 | / | 16
COC(=O)c1ccc(C(=O)OC)c(NC2=NS(=O)(=O)c3ccccc32)c1 | -0.41 | 93 | 75*
O=C(OC1CCCCC1)c1ccc2c(c1)C1C=CCC1C(C(=O)O)N2 (centres undefined) | -5.6* | 99 | /
CCn1c(O)c(C=NCCN2CCOCC2)sc1=S | -4.5* | 105 | /
CCOc1ccc(NS(=O)(=O)c2ccc3[nH]cc(C(=O)NCC4CCCO4)c(=O)c3c2)cc1 (centres undefined) | -0.49 | 91 | -18
